# Values without a mark were called inactive.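 The calls were made as follows: active = AUC reduced over 20% with Padj below 0.05 in at least 2 of 3 replicates; inactive = otherwise.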
# System: Roseburia intestinalis
# Test: growth AUC relative to DMSO control (median of replicates) (fraction); higher = more growth (less inhibition), active = hit call of the paper
# Conditions: 20 µM; 24 h
# In short: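 Hourly OD600 readings over 24 h tracked anaerobic gut bacterial monocultures grown at 37 °C in mGAM from OD600 0.05 with 20 µM compound (1% DMSO). After the minimum OD was set to 0, area under the growth curve was normalised to the plate median of solvent-only wells, or to row and column medians on the industrial chemical plate. Values are medians of three biological replicates grown on separate days.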
row,SMILES,growth AUC
1,OC(Cc1ccccc1Cl)(Cn1cncn1)C1(Cl)CC1 (configuration not stated),1.05
2,CCCCN(CC)C(=O)SCCC,1.03
3,CCOCCN(C(=O)CCl)C(=C(C)C)c1ccccc1,1.03
4,CNC(=O)c1cc(Cl)cc(C)c1NC(=O)c1cc(Br)nn1-c1ncccc1Cl,0.957
5,CCOP(=S)(OCC)Oc1ccc(Cl)cc1Cl,1.05
6,CCCCCCCC(=O)Oc1c(I)cc(C#N)cc1I,0.957
7,O=[N+]([O-])c1ccc(Oc2ccc(Cl)cc2Cl)cc1,0.967
8,C[C@@H](Oc1ccc(Cl)cc1Cl)C(=O)O,0.927
9,O=[N+]([O-])c1c(Cl)c(Cl)c(Cl)c(Cl)c1Cl,0.993
10,O=c1oc2ccccc2c(O)c1C1CC(c2ccc(-c3ccc(Br)cc3)cc2)Cc2ccccc21 (configuration not stated),0.345 (active)
11,Oc1ccc(Cl)cc1Cc1cc(Cl)ccc1O,0.64 (active)
12,CC(C)C(C(=O)OC(C#N)c1cccc(Oc2ccccc2)c1)c1ccc(OC(F)F)cc1 (configuration not stated),0.977
13,ClC1=C(Cl)C2(Cl)C3C4C=CC(C4)C3C1(Cl)C2(Cl)Cl (configuration not stated),0.987
14,CC(C)C1(C)N=C(c2nc3ccccc3cc2C(=O)O)NC1=O (configuration not stated),1.03
15,CCCCOC(=O)[C@@H](C)Oc1ccc(Oc2ccc(C#N)cc2F)cc1,0.997
16,O=C1C=C(N(Cc2ccc(Cl)nc2)CC(F)F)CO1,1.02
17,COC(=O)C1(O)c2ccccc2-c2ccccc21,1
18,CCS(=O)c1c(C#N)nn(-c2c(Cl)cc(C(F)(F)F)cc2Cl)c1N (configuration not stated),1.01
19,CCOP(=S)(OCC)Oc1ccc([N+](=O)[O-])cc1,1.01
20,FC(F)C(F)(F)OCC(Cn1cncn1)c1ccc(Cl)cc1Cl (configuration not stated),0.956
21,COC(=O)NCc1cc(/C(C)=N/OCc2cccc(C)n2)ccc1Cl,0.957
22,C[N+](C)(C)CCCl.[Cl-],0.994
